Source: PubChem BioAssay (EPA / NIEHS)
Active and inactive are the calls of the source. The calls were made as follows: active = hit-call score of the fitted dose curve at least 0.9, where 1 is the maximum; inactive = score below 0.9.

assay: CCTE_Simmons_MITO_max_resp_rate: CCTE's HepG2 Seahorse XF Respirometric Screening Assay at Maximal Respiratory State [uncoupled], Simmons Lab (AID 2284002); settings: actives raise or lower the signal
Experimental: CCTE_Simmons_MITO is cell-based, respirometric assay using HepG2 cells and a Seahorse XF Analyzer to measure oxygen consumption rates over four temporal phases spanning a total of 72 minutes: pre-injection (pre-treatment), basal (following test compound injection), maximal (following FCCP uncoupler injection), and inhibited (following rotenone/antimycin A injection)CCTE_Simmons_MITO_max_resp_rate is one of 4 assay components calculated from the CCTE_Simmons_MITO assay. It is designed to make measurements of maximal respiration using a form of respirometric reporter, as detected with […] signals by Seahorse XF96 technology. Data from the assay component CCTE_Simmons_MITO_max_resp_rate was analyzed at the endpoint, CCTE_Simmons_MITO_max_resp_rate_OCR, with bidirectional fitting relative to DMSO as the negative control and baseline of activity. Using a type of respirometric reporter, measures of maximal respiration for gain or loss-of-signal activity can be used to understand cellular oxygen consumption as it relates to cellular respiration. To generalize the intended target to other relatable targets, this assay endpoint is annotated to the mitochondria intended target family, where the subfamily is respiration.
Test chemicals were administered as a titrated series of 7 concentrations from 125 nM up to 100 uM [final] prior to kinetic endpoint detection at 6 minute intervals [3 min mix followed by 3 minutes measure] for 72 minutes. Three biological replicates of technical singles were run for every chemical concentration tested. Dimethylsulfoxide [DMSO] was used as the vehicle control. The electron transport chain inhibitor fenpyroximate was used as the positive control for decreased basal respiration and was administered as a titrated series of 6 concentrations from 250 nM up to 2.75 uM [final] with technical triplicates for the top concentration only. The uncoupler 2,4-dintirophenol was used as the positive control for increased basal respiration and was administered as a titrated series of 6 concentrations from 938 nM up to 40 uM [final] with technical triplicates for the top concentration only. A Seahorse XF Analzyer is required to measure the response.

Row | Compound | AC50 | outcome
1 | CC[C@H](C)[C@H]1O[C@]2(C=C[C@@H]1C)C[C@@H]1C[C@@H](C/C=C(\C)[C@@H](O[C@H]3C[C@H](OC)[C@@H](O[C@H]4C[C@H](OC)[C@@H](NC)[C@H](C)O4)[C@H](C)O3)[C@@H](C)/C=C/C=C3\CO[C@@H]4[C@H](O)C(C)=C[C@@H](C(=O)O1)[C@]34O)O2 | 97.8 µM (active) | –
2 | CCc1cccc(CC)c1N(COC)C(=O)CCl | 13.8 µM (active) | –
3 | CC(C)N(C(=O)SCC(Cl)=C(Cl)Cl)C(C)C | – | inactive
4 | CN(C)[C@@H]1C(=O)C(C(N)=O)=C(O)[C@@]2(O)C(=O)C3=C(O)c4c(O)cccc4[C@@](C)(O)[C@H]3[C@H](O)[C@@H]12 | – | inactive
5 | FC(F)C(F)(F)OCC(Cn1cncn1)c1ccc(Cl)cc1Cl (stereo unspecified) | 22.5 µM (active) | –
6 | CC(C)=CC1C(C(=O)OCN2C(=O)C3=C(CCCC3)C2=O)C1(C)C (stereo unspecified) | 39.9 µM (active) | –
7 | CCCOCC(=Nc1ccc(Cl)cc1C(F)(F)F)n1ccnc1 | 15.4 µM (active) | –
8 | CC(C1CC1)C(O)(Cn1cncn1)c1ccc(Cl)cc1 (stereo unspecified) | 50 µM (active) | –
9 | COP(=O)(OC)OC(Br)C(Cl)(Cl)Br (stereo unspecified) | – | inactive
10 | CCOP(=S)(Oc1cnc(C(C)(C)C)nc1)OC(C)C (stereo unspecified) | 50 µM (active) | –
11 | CSC1=N[C@@](C)(c2ccccc2)C(=O)N1Nc1ccccc1 | 41 µM (active) | –
12 | N#CSCSC#N | 50 µM (active) | –
13 | O=C(O)c1cc(Oc2ccc(C(F)(F)F)cc2Cl)ccc1[N+](=O)[O-] | 32.9 µM (active) | –
14 | CCCCOC(=O)[C@@H](C)Oc1ccc(Oc2ccc(C#N)cc2F)cc1 | – | inactive
15 | CCc1cccc(C)c1N(C(=O)CCl)C(C)COC (stereo unspecified) | 39.7 µM (active) | –
16 | CCC(CC)Nc1c([N+](=O)[O-])cc(C)c(C)c1[N+](=O)[O-] | 29.8 µM (active) | –
17 | CON=C(C(=O)OC)c1ccccc1CON=C(C)c1cccc(C(F)(F)F)c1 | 7.03 µM (active) | –
18 | CCC(=O)Nc1ccc(Cl)c(Cl)c1 | 27.3 µM (active) | –
19 | O=[N+]([O-])c1cc(C(F)(F)F)c(Cl)c([N+](=O)[O-])c1Nc1ncc(C(F)(F)F)cc1Cl | – | inactive
20 | C[Si](Cn1cncn1)(c1ccc(F)cc1)c1ccc(F)cc1 | 16.2 µM (active) | –
21 | CCCSP(=O)(OCC)SCCC | 38.1 µM (active) | –
22 | C#CCC1=C(C)C(OC(=O)C2C(C=C(C)C)C2(C)C)CC1=O (stereo unspecified) | 33.7 µM (active) | –
23 | CC1(C(=O)Nc2ccc(O)c(Cl)c2Cl)CCCCC1 | 31.4 µM (active) | –
24 | CCOP(=S)(OCC)SCCSCC | – | inactive
25 | C=C(C)[C@H]1Cc2c(ccc3c2O[C@@H]2COc4cc(OC)c(OC)cc4[C@@H]2C3=O)O1 | 0.0663 µM (active) | –
26 | CC(COc1ccc(Oc2ccccc2)cc1)Oc1ccccn1 (stereo unspecified) | – | inactive
